Here are results for six compounds from PubChem BioAssay.

Assay [1] can be described thus: liver-stage malaria parasite growth inhibition, primary screen, cell-based, HepG2, luciferase luminescence, HepG2 viability (AID 624349).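 Note: 100% = mean of DMSO negative control wells on the same plate.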 The conditions noted are these: P. berghei liver stage in HepG2, luciferase luminescence, concentration not given here; parasite load remaining: stronger effect = lower value; viability: measured here: HepG2 viability without parasites.
For assay [2], the system named is Hepatitis C virus NS3 helicase. The assay can be described thus: HCV NS3 helicase inhibitors, primary screen, biochemical, fluorescence polarization, LOPAC1280 library (AID 687035; in the data active = inhibition above about 37%). As to conditions: Purified HCV NS3 helicase, Cy5-dT15 ssDNA binding fluorescence polarization; stronger effect = higher value; concentration not given here. On the technique in general: In fluorescence polarisation assays a small probe gives low polarisation when free and higher when bound to something large.

A short description of assay [3]: Cy5 fluorescence quenching or enhancement artefacts, artefact control for HCV NS3 helicase inhibitor project, biochemical, LOPAC1280 (AID 687037; call rule not given here). As to conditions: Cy5-DNA-NS3h complex fluorescence interference counterscreen. For orientation: Counterscreens check selectivity or assay interference.
Assay [4] is described as follows: stimulators of nuclear beta-catenin in C2C12, primary screen, imaging, WNT3A-conditioned medium, mouse C2C12, NPC library (AID 1117326; in the data active = nuclear beta-catenin stimulation mostly above about 4.2%, no sharp cut-off; inactive = mostly below about 10%). As to conditions: stronger effect = higher value.
Assay [5] is described as follows: stimulators of insulin release from INS-1E, primary screen, cell-based, 5 mM glucose, NPC library (AID 1117329;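 active = compound raises insulin release from rat beta cells at 5 mM glucose, no numeric limit stated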). The conditions noted are these: rat INS-1E insulin secretion, at 10 µM, stronger effect = higher value.
The nature of assay [6]: growth inhibition of GSK3B-pretreated HCT116 cells – cell-based, CellTiter-Glo, 0.2 to 20 µM (AID 1117336;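 active = compounds lowering colon cancer cell viability after pretreatment blocking the GSK3B kinase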). As to conditions: HCT116 viability after GSK3B inhibitor, at 20 µM, stronger effect = higher value.
Assay [7] is described as follows: inhibition of endothelial tube formation, primary screen, imaging, VEGF stimulated, CD31 staining, tube area, NPC library (AID 1117340;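 active = compound that reduces growth-factor-driven endothelial tube area in a mixed cell culture, no cutoff stated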). As to conditions: VEGF-stimulated ADSC/ECFC co-culture, at 10 µM, stronger effect = higher value.
Assay [8] is described as follows: glucagon-like peptide 1 release enhancers, primary assay, NCI-H716 cell line, NPC library (AID 1117341;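 active = compound raises GLP1 secretion from the human gut endocrine cells, with no numeric limit stated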). The conditions noted are these: NCI-H716 cells, at 10 µM, stronger effect = higher value.
A short description of assay [9]: HCT116 colon cancer cell growth inhibition, primary screen, CellTiter-Glo luminescence, NPC library (AID 1117342;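 active = compounds that lower survival of HCT116 colon cancer cells in the luminescence readout, no numeric limit stated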). The conditions noted are these: at 20 µM (top of the series).
Assay [10] in a line: CellTiter-Glo luminescent readout of SW480 viability loss, NPC library primary (AID 1117343;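 active = compounds that lower viability of the colon cancer cells in the luminescence readout, with no numeric limit stated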). As to conditions: CellTiter-Glo luminescence; at 20 µM (top of the series). On the technique in general: ATP-based viability assays read luminescence as a measure of living cells.
Assay [11] can be described thus: decreased DLD-1 cellular survival, CellTiter-Glo luminescent readout, NPC compound collection, primary HTS (AID 1117346;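 active = compounds that lower survival of DLD-1 colon cancer cells in the luminescence readout, no cutoff given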). As to conditions: DLD-1 viability, CellTiter-Glo luminescence; at 20 µM (top of the series).
The target of assay [12] is 6-phosphogluconate dehydrogenase, decarboxylating (Homo sapiens) (UniProt P52209). Put plainly: 6PGD enzyme inhibitors, primary screen, biochemical, human, recombinant enzyme, NADPH absorbance (AID 1159550;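 active = at least 20% inhibition of 6-phosphogluconate dehydrogenase activity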). The conditions noted are these: recombinant 6PGD, NADPH absorbance 341 nm; at 10 µM; stronger effect = higher value.

The structures appear in SMILES notation. Several values for one entry are separate records, joined by “and”; a condition that tells them apart may be missing. Equal entries are not always repeated. Activity calls are given as the source filed them. Cut-off read from the data, not from the text of the source, unless noted: active = parasite load remaining mostly below about 12% (no sharp cut-off); inactive = mostly above about 10%.

Chain of 6-phosphogluconate dehydrogenase, decarboxylating (Homo sapiens) (P52209 whole entry, looked up): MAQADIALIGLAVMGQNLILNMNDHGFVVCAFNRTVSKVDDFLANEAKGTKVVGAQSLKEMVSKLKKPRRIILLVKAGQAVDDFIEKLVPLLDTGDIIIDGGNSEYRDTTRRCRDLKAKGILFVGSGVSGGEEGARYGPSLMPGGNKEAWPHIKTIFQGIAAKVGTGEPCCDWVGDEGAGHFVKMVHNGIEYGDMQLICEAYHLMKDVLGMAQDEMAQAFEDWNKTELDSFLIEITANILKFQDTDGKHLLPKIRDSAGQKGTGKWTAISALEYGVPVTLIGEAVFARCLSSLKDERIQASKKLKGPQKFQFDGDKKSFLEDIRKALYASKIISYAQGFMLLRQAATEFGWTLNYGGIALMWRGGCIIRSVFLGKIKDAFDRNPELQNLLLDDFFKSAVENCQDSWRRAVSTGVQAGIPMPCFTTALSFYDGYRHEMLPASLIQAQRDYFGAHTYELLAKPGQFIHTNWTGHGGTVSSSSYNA

`Cc1scc2c1N(C(=O)CN1CCN(C)CC1)c1ccccc1NC2=O`: in assay [1], the parasite load remaining is 42.9% (inactive) and 96% (inactive) and 50.1% (inactive). For the same compound, the viability in [1] was 49.7% and 86.8% and 142%. Also, the inhibition in assay [2] is -3% (inactive); in assay [12], 10.3% (inactive). In addition, the fluorescence ratio (interference) in assay [3] is 1 (inactive). The nuclear beta-catenin stimulation in assay [4] (at 10 µM) was 1% (inactive); in assay [4] (stimulation, at 2 µM) it was 1.6%. The insulin secretion stimulation in [5] is 4% (inactive). Moreover, the viability decrease in assay [6] is -15.9% (inactive). The tube area decrease in assay [7] is -6.3% (inactive). In assay [8], the GLP1 secretion stimulation is -2.6% (inactive). Further, in assay [9], the inhibition of viability is -4.6% (inactive). Moreover, the viability decrease (inhibition) was 2% (inactive) in assay [10] and 1.4% (active) in [11].

`CC(=O)N[C@@H](CS)C(=O)O`: the parasite load remaining in assay [1] was 106% (inactive) and 79.1% (inactive). For the same compound, the viability in assay [1] was 72.7% and 91.5%. The figures for the inhibition in assay [2] and in assay [12] were 0% (inactive) and -17.2% (inactive), respectively. Further, in assay [3], the fluorescence ratio (interference) is 0.9 (inactive). Besides, the nuclear beta-catenin stimulation in assay [4] (at 10 µM) was 2.6% (inactive); in assay [4] (stimulation, at 2 µM) it was -1.4%. The insulin secretion stimulation in assay [5] is 0.8% (inactive). For the same compound, the viability decrease in assay [6] was -18.8% (inactive). Moreover, the tube area decrease in assay [7] is 18% (inactive). Moreover, in assay [8], the GLP1 secretion stimulation is 0.7% (inactive). The inhibition of viability in assay [9] is -0.95% (inactive). The viability decrease (inhibition) in [10] is 0.1% (inactive); in assay [11] it was 7.4% (inactive).

In the case of `Nc1ccc(S(=O)(=O)Nc2ccnn2-c2ccccc2)cc1`, the parasite load remaining in [1] was 33% (inactive) and 120% (inactive) and 106% (inactive). Further, the viability in assay [1] was 49.4% and 69.4% and 93.2%. The inhibition is 1% (inactive) in assay [2] and -9.54% (inactive) in assay [12]. Moreover, the fluorescence ratio (interference) in [3] is 1 (inactive). Also, the nuclear beta-catenin stimulation in [4] (at 10 µM) is 0.1% (inactive); in assay [4] (stimulation, at 2 µM), -0.2%. The insulin secretion stimulation in assay [5] was -1.3% (inactive). The viability decrease in assay [6] is -8.8% (inactive). The tube area decrease in [7] was -4.8% (inactive). The GLP1 secretion stimulation in assay [8] is 3.3% (inactive). In addition, the inhibition of viability in assay [9] is -9.2% (inactive). The values for the viability decrease (inhibition) in [10] and in [11] were 6.4% (inactive) and -3.95% (inactive), respectively.

Take `COc1ccc2[nH]cc(CCNC(C)=O)c2c1`: the inhibition in assay [2] was -3% (inactive); in assay [12], 6.51% (inactive). Also, the fluorescence ratio (interference) in assay [3] is 1 (inactive). For the same compound, the nuclear beta-catenin stimulation in assay [4] (at 10 µM) is 0.2% (inactive); in assay [4] (stimulation, at 2 µM), -0.2%. The insulin secretion stimulation in assay [5] was -2.5% (inactive). For the same compound, the viability decrease in assay [6] is -6.45% (inactive). The tube area decrease in assay [7] was -3.4% (inactive). Further, the GLP1 secretion stimulation in assay [8] is 4.5% (inactive). Moreover, the inhibition of viability in [9] is -6.9% (inactive). In addition, the viability decrease (inhibition) in [10] is 20.8% (inactive); in assay [11], 7.55% (inactive).

As for `CCN(CC)CCNC(=O)c1cc(S(C)(=O)=O)ccc1OC`, the figures for the inhibition in assay [2] and in assay [12] were -3% (inactive) and -8.37% (inactive), respectively. For the same compound, in assay [3], the fluorescence ratio (interference) was 0.9 (inactive). Also, the nuclear beta-catenin stimulation in assay [4] (at 10 µM) was 1.9% (inactive); in assay [4] (stimulation, at 2 µM) it was 0.2%. Further, in assay [5], the insulin secretion stimulation is 0.1% (inactive). In addition, the viability decrease in assay [6] was -23.6% (inactive). For the same compound, the tube area decrease in assay [7] is 12% (inactive). Moreover, in assay [8], the GLP1 secretion stimulation was 0.7% (inactive). Also, the inhibition of viability in assay [9] was 1.13% (inactive). Further, the viability decrease (inhibition) in assay [10] is 10.9% (inactive); in assay [11] it was -4.3% (inactive).

In the case of `NC(=O)c1ncn([C@@H]2O[C@H](CO)[C@@H](O)[C@H]2O)n1`, the parasite load remaining in assay [1] was 64.8% (inactive) and 245% (inactive) and 27% (inactive). Further, the viability in assay [1] was 80.3% and 108% and 67%. Besides, the inhibition in [2] is -6% (inactive); in assay [12] it was 16.1% (inactive). Further, the fluorescence ratio (interference) in assay [3] was 0.9 (inactive). The nuclear beta-catenin stimulation is 1.7% (inactive) in [4] (at 10 µM) and 2.6% in assay [4] (stimulation, at 2 µM). In addition, the insulin secretion stimulation in [5] is 0% (inactive). The viability decrease in assay [6] was -32.4% (inactive). Further, the tube area decrease in assay [7] is 25.6% (inactive). Further, in [8], the GLP1 secretion stimulation is 0.7% (inactive). Besides, the inhibition of viability in assay [9] is -15.3% (inactive). Moreover, the viability decrease (inhibition) in assay [10] was -29.6% (inactive); in assay [11], 11.6% (inactive).

By viability is commonly meant a read-out of living cells in per cent, often relative to untreated cells. For orientation: inhibition means the relative decrease from the control value, in per cent.
